Hit rate of the full screen: of about 16,000 compounds, about 4,000 (25%) were called active. Inconclusive results (about 26%) are left out. Calls follow the shape of the dose curve; as a rule, active = well fitted curve in the direction sought with a large enough effect; inconclusive = small, poorly fitted or top-dose-only effect, or effect the other way; inactive = no such curve, though single readings can be large or run the other way. The list is a sample of the results.
biological target: Cytochrome P450 2C9 (Homo sapiens) (UniProt P11712); test: Cytochrome panel assay with activity outcomes; conditions: recombinant CYP, pro-luciferin dealkylation, luminescence, p450-cyp2c9; series mostly up to 57.1 µM; activity, negative = inhibition: at the top concentration
% is scaled to controls: 0 for no effect and ±100 for the full control effect.

Sequence of Cytochrome P450 2C9 (Homo sapiens) (P11712 whole entry, looked up): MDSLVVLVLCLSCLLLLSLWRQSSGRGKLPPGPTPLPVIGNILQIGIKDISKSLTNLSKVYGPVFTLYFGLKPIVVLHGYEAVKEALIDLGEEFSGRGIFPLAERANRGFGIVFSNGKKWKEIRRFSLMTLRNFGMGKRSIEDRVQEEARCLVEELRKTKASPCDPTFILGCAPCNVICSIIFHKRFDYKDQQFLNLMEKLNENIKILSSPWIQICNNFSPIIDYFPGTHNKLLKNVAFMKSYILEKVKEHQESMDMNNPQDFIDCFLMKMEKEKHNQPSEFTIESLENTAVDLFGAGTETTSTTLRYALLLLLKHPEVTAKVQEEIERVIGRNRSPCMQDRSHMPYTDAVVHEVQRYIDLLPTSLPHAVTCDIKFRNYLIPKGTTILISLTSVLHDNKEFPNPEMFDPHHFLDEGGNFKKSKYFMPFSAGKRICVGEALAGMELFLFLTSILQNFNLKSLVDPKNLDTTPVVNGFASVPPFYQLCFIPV

activity, negative = inhibition, inactive:
CS(=O)(=O)Nc1ccc([N+](=O)[O-])cc1OC1CCCCC1 -25%
CN(C)C(=O)c1ccc(-c2nc(N(C)Cc3ccco3)c3ccccc3n2)cc1 5.2% [at 2.29 µM]
O=C(O)Cc1cc(Cl)ccc1O 12.8% [at 11.4 µM]
CSC1=N/C(=C\c2ccc3c(c2)OCO3)C(=O)S1 -17.8%
CC(=O)OC[C@@H]1O[C@@H](O/N=C2/C[C@@H](O)[C@@H](O)[C@@H]3[C@@H]4C(=O)N(C[C@@H]5CCCO5)C(=O)[C@H]4CC[C@H]23)[C@H](OC(C)=O)[C@H](OC(C)=O)[C@@H]1OC(C)=O 5.35% [at 11.4 µM]
O=C(O)[C@H]1CN[C@H](C(=O)O)C1 0.543%
O=C(c1csnn1)N1CCC2(CCCN(c3ccc(-c4ccccc4)cc3)C2)CC1 -4.41%
N[C@@H](Cc1cc(CP(=O)(O)O)cc(-c2ccccc2Cl)c1)C(=O)O -7.75%
Cc1cccc(CNc2nc(-c3cccnc3)nc3ccccc23)c1 -13% [at 2.29 µM]
Cc1nc2sccn2c(=O)c1Cl -7.69%
O=C(O)CC[C@@H](C(=O)O)N1C(=O)[C@@H]2[C@@H]3CC[C@H](C3)[C@@H]2C1=O 12.5% [at 11.4 µM]
O=C(O)c1nn(-c2ccccc2)nc1-c1nn(-c2ccccc2)nc1C(=O)O -0.0182%
Cc1ccc(NC(=O)CCC(=O)NNC(=O)c2cccs2)c(C)c1 -27.1%
COCCn1c(=O)c(-c2cc(F)cc(F)c2)nc2cnc(N3CCOCC3)nc21 2.7%
CCCc1nnc(SCC(=O)N2C(C)CCCC2C)n1CCCOC (centres undefined) -13.8%
CCN1CCN(c2nc(C)c3c(n2)CCCC3=O)CC1 11.9%
CC(C)(C)n1nc2c(c1NC(=O)c1ccc(S(=O)(=O)N3CCCCC3)cc1)CS(=O)C2 (centres undefined) -25.8%
O=C(c1cc(C(F)(F)F)cc(C(F)(F)F)c1)N1CCC2(CC1)CCN(c1ccncc1)CC2 -26%
Cc1cccc(OCC(=O)N/N=C\C=C\c2ccc3c(c2)OCO3)c1C 8.15%
C=CC[C@@H]1C=C[C@@H](O/N=C\C[C@@H]2C=C[C@H](OC(C)=O)[C@H](COC(C)=O)O2)[C@@H](CO)O1 -4.4% [at 11.4 µM]
COc1ccc(C[N+](C)(C)N)cc1OC 13.9% [at 11.4 µM]
Cc1ccc(C)c(NC(=O)Cn2c([N+](=O)[O-])cnc2C)c1 -22.3%
CCOC(=O)C1=C(c2ccccc2)OC(N)=C(C#N)C1c1ccc(Cl)s1 (centres undefined) 3.95%
O=C(CCNC(=O)c1ccccc1)OCN1C(=O)c2ccccc2C1=O -12.5%
COc1cccc(Nc2ncc3nc(-c4ccc(F)cc4)c(=O)n(C)c3n2)c1 -6.48%
COc1ccccc1NC(=O)Cn1cncc1-c1ccc([N+](=O)[O-])cc1 -12.7%
CCCn1c(=O)c2c(ncn2C)n(CCC)c1=O 3.38%
O=S(=O)(NCc1cc(-c2ccccc2)no1)c1ccc(Cl)cc1 -25.6%
C[C@@](N)(C(=O)O)c1ccc(S(=O)(=O)O)cc1 -20%
CC(C)=CCC/C(C)=C/CO/N=C1/C[C@@H](O)[C@@H](O)[C@@H]2[C@@H]3C(=O)N(Cc4ccc5c(c4)OCO5)C(=O)[C@H]3CC[C@@H]12 -23.6% [at 11.4 µM]
COC(=O)CCC(=O)Nc1cccc2ccccc12 9.84%
CCNc1ncc2nc(-c3ccc(OC)cc3)c(=O)n(CCOC)c2n1 9.61%
c1cncc(CNc2ccnc(-c3ccc4c(c3)OCO4)n2)c1 -9.36% [at 2.29 µM]
CC(C)(SCc1ccccc1)[C@H](N)C(=O)O -5.67% [at 11.4 µM]
Cc1noc(C)c1C(=O)N1CCC[C@@]2(CCN(c3ncccn3)C2)C1 -5.51%
C=CCC(NCc1ccco1)c1ccc(OC)cc1 (centres undefined) -46.1%
Cc1cnc(CNc2cc(-c3ccc(C(=O)N(C)C)cc3)ncn2)cn1 23.4% [at 2.29 µM]
C[C@@H]1NCC[C@H](CC(=O)O)[C@H]1CC(=O)O -13.5% [at 11.4 µM]
COc1ccc2[nH]cc(CCNc3cc(-c4cccc(C#N)c4)ncn3)c2c1 -22.1% [at 2.29 µM]
COC(=O)c1ccc(NC(=O)C2CCCCC2C(=O)O)cc1 (centres undefined) -24.6%
CCN1CCN(C(=O)N[C@H](C(=O)N[C@@H]2C(=O)N3[C@@H]2SC(C)(C)[C@@H]3C(=O)O)c2ccccc2)C(=O)C1=O 25.1% [at 25.6 µM]
N#Cc1c(NC(=O)CCC(=O)O)ccc2ccccc12 -7.5% [at 11.4 µM]
Cc1cc(NS(=O)(=O)c2ccc(NC(=O)CN3C(=O)c4ccccc4C3=O)cc2)nc(C)n1 9.04%
NC[C@H](O)C1CCCCCCC1 0.201%
CC(=O)Nc1ccc(-c2cc(-c3ccc(NC(C)=O)cc3)nc(-c3ccccc3)n2)cc1 -11%
COc1ccccc1-c1nc(NCc2cccnc2)c2ccccc2n1 5.64% [at 2.29 µM]
Nc1nc(Cl)cc(N2CCOCC2)n1 6.83%
COc1ccc(-n2c(=O)c(-c3ccc(F)cc3)nc3cnc(OC)nc32)cc1 11.2%
COc1ccccc1CN1CCC2(CC1)CCN(C(C)=O)CC2 8.11%
COC(=O)c1ccccc1NC(=O)CSc1nnc(C(CO)NC(=O)c2ccccc2Cl)n1C (centres undefined) -28.2%
CCCN(CC1CC1)c1nc(C)nc(Nc2c(Cl)cc(Cl)cc2Cl)c1Cl -24.6%
CCOC(=O)N1CCN(C(=O)c2ccc3c(=O)n(-c4ccc(OC)cc4)c(=S)[nH]c3c2)CC1 -21.8%
CCc1cc2cc(C)c(C)cc2nc1SCC(=O)NNC(=O)c1ccco1 2.57%
CN(Cc1ccco1)c1ncncc1-c1cccnc1 10.8% [at 2.29 µM]
O=C(c1ccccc1)c1c[nH]c(C(=O)NCCCN2CCOCC2)c1 16.5%
CCOc1ccc(CCNC(=O)C2CCN(S(=O)(=O)CC)CC2)cc1OCC -11.3%
Cc1cccc(OCCCC(=O)Nc2ccccc2C(F)(F)F)c1 47.3%
COc1c(O)cc2c(c1O)[C@@H]1O[C@@H](CO)[C@@H](O)[C@@H](O)[C@@H]1OC2=O -0.188% [at 25.6 µM]
CCN1C(=O)C=CC1=O -9.22%
CC1=C(C)/C(=N\OC(=O)/C=C/c2ccccc2)C=CC1=O 10.2%
O=C(O)CCC(=O)N1CCC[C@H]1C(=O)O 21.5%
N#Cc1ccc(C(c2nnnn2Cc2ccccc2)N2CCCC2)cc1 (centres undefined) -67%

AC50, active:
Cc1ccc(C)c(NC(=O)C2CC3c4ccccc4C2c2ccccc23)c1 (centres undefined) 5.01 µM
COc1ccc(OC(=O)c2ccncc2)cc1 4.47 µM
CCOC(=O)c1[nH]c(COC(=O)CCOc2ccccc2OC)c(C(=O)OCC)c1C 4.47 µM
COc1cccc(OC)c1C(=O)NC(=S)N1CCN(c2ccc(C(F)(F)F)cc2[N+](=O)[O-])CC1 0.355 µM
CCCCCC/C(C)=C1/SC(=S)NC1=O 5.01 µM
CCN1C(=O)C(CC(=O)Nc2ccc(OC)cc2)N(Cc2cccs2)C1=S (centres undefined) 7.08 µM
O=c1c(-c2nnc(SCc3ccc(Cl)cc3Cl)o2)cccn1Cc1ccccc1 11.2 µM
CCOc1cc(/C=N/NC(=O)COc2cccc(C)c2)ccc1OC(=O)c1cccs1 3.16 µM
CCc1cc(C(c2ccccc2OC)N2CCOCC2)c(NC(=O)c2ccccc2)s1 (centres undefined) 1.58 µM
CCCCC1(C)NC(=O)c2c(C)sc(C(=O)OCC)c2N1 (centres undefined) 0.282 µM
CCOc1ccc(N(C(C)C(=O)NC(C)CC)S(C)(=O)=O)cc1 (centres undefined) 5.62 µM
O=[N+]([O-])c1ccc(N2CCCC2)cc1NCc1ccccc1 1.58 µM
CCOc1ncccc1C(=O)OCC(=O)Nc1cc(C)ccc1C 8.91 µM
CC(=O)COc1ccc2c(C)c(C)c(=O)oc2c1 22.4 µM
COn1c(SCc2ccc(C)cc2C)nc2ccccc2c1=O 0.282 µM
O=C(Nc1ccc2ccccc2c1)[C@H]1C[C@@H]1[C@H](NP(=O)(c1ccccc1)c1ccccc1)c1ccccc1 3.16 µM
COC(=O)[C@@]1(Cc2ccc(F)cc2)[C@H]2c3cc(C(=O)N4CCCC4)n(Cc4ccc(C)c(F)c4F)c3C[C@H]2CN1C(=O)c1ccccc1 10 µM
O=[N+]([O-])c1ccc(N2CCN(Cc3ccccc3)CC2)c(S(=O)(=O)N2CCOCC2)c1 17.8 µM
COc1ccc(C(=O)CN2C(=O)NC(C)(c3ccccc3)C2=O)cc1OC (centres undefined) 3.55 µM
CCCc1cc(=O)[nH]c(SCc2cc(Cl)ccc2OC(F)F)n1 2.82 µM
CCOCCCN1CC(C(=O)NCCc2ccc(C)cc2)CC1=O (centres undefined) 8.91 µM
Cc1cccc(C(CC(=O)N2CCCC2)c2ccccc2)c1O (centres undefined) 3.98 µM
CCOC(=O)C1=C(C)N=C2c3ccccc3C(=O)C2C1c1ccc(Cl)cc1 (centres undefined) 0.562 µM
CC1CCCC(n2c(=S)[nH]c3ccccc3c2=O)C1C (centres undefined) 3.55 µM
COc1ccccc1C1CC(c2c(-c3ccccc3)c3cc(Cl)ccc3[nH]c2=O)=NN1S(C)(=O)=O (centres undefined) 2.82 µM
CON(c1nc(N(C)C)nc(N(C)C)n1)S(=O)(=O)c1ccccc1Cl 11.2 µM
Cc1ccc(Cc2cnc(NC(=O)c3cccs3)s2)cc1 8.91 µM
Cc1ccc(-c2nnc(N(C)C(=O)c3cccnc3)s2)cc1 1.41 µM
O=C(CSc1nc2ccccc2o1)Nc1ccccc1N1CCCCCC1 12.6 µM
O=C(c1ccncc1)N1CCC2(CC1)CCN(c1ccccn1)CC2 10 µM
Nc1ccc(-c2sc(N)nc2-c2ccccc2)cc1 28.2 µM
COCCn1c(=O)c(-c2cc(F)cc(F)c2)nc2cnc(Oc3cccc(Cl)c3)nc21 3.98 µM
